The values below come from PubChem BioAssay (NCATS).

Test [1] has as its target Lysosomal acid glucosylceramidase (Homo sapiens) (UniProt P04062). The test is described as follows: Glucocerebrosidase-p2 (AID 348; in the data active = potency below about 10 µM; note: potency is the fitted concentration of half-maximal effect). The note with it: purified GBA, blue fluorogenic substrate, 40 min. The gist of the method:
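Normal human glucocerebrosidase (0.2 nM) with blue fluorogenic substrate (80 uM final) in citrate/phosphate pH 5.9 with 10mM sodium taurocholate, 0.01% tween-20; 40 min RT, NaOH/glycine stop; fluorescence Ex 365/Em 440; AC50 from a titration from 0.6 nM upwards.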

Test [2] is described as follows: AP1 Signaling Pathway (AID 357). Note: % is set by controls: 0 for no effect and ±100 for the full control effect. The conditions noted are these: ME-180 AP-1-bla reporter, EGF-induced, beta-lactamase ratio, 5 h; at 7.69 µM (top of the series) unless noted. A digest of the protocol: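 ME-180 cells with beta-lactamase reporter under AP-1 response element, stimulated with EC50 EGF; compounds tested in titration series, 5 h at 37 °C. CCF4 substrate added 2.5 h at room temperature; 460/530 nm emission ratio gave %activity and AC50.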

In test [3] the target is Cytochrome P450 1A2 (Homo sapiens) (UniProt P05177). The test is described as follows: p450-cyp1a2 (AID 410; calls by dose curve; note: potency is the fitted concentration of half-maximal effect). The conditions noted are these: recombinant CYP1A2, luciferin-ME demethylation, luminescence; series mostly up to 57 µM. The gist of the method: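 O-Demethylation of luciferin 6' methyl ether by human CYP1A2 is monitored as luciferase luminescence. Substrate sits at Km (100uM); enzyme is 20nM. Values are scaled to 57 uM furafylline as maximal inhibition.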

The nature of test [4]: Stat Signaling Pathway (AID 446).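 Note: ME-180 cervical cancer cells given 40 pM IL-6 alongside compound; SIE-controlled beta-lactamase reporter measured as 460/530 nm FRET emission ratio; % is set by controls: 0 for no effect and ±100 for the full control effect.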 The note with it: ME-180 SIE beta-lactamase reporter, IL-6 stimulated, 5 h; at 7.69 µM (top of the series) unless noted. A digest of the protocol:
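Normalization used AC90 stimulation (300 pM IL-6) and AC90 inhibition (125 nM pan-JAK inhibitor at 40 pM IL-6). The underlying signal is SIE-driven beta-lactamase in ME-180 cells after 5 h IL-6 exposure with compound.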

Test [5] addresses Glucocorticoid receptor (Homo sapiens) (UniProt P04150). The test is described as follows: GR-EFC Redistribution (AID 451; calls by dose curve; note: potency is the fitted concentration of half-maximal effect). The note with it: CHO-K1 GR-EFC translocation, beta-gal luminescence, 2 h. The gist of the method: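 CHO-K1 cells expressing nuclear EA and GR-ED fragments of b-gal; compounds titrated up to 46 uM final, 2 h at 37 C. GR nuclear translocation read as complemented b-gal luminescence after 1 h RT detection.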

Test [6] has as its target Mitogen-activated protein kinase 10 (Mus musculus) (UniProt Q61831). The test is described as follows: JNK3 AlphaScreen Assay (AID 530).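 Note: kinase came from lysate of stimulated human HepG2 cells; signal reports phosphorylation of biotinylated GST-cJun 1-79 at Ser73 with 10 µM ATP; % is set by controls: 0 for no effect and ±100 for the full control effect.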 The conditions noted are these: JNK3 lysate, c-Jun phosphorylation; series mostly up to 57.1 µM. A digest of the protocol:
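Activity was read by AlphaScreen after JNK3-containing HepG2 lysate (cytokine pre-activated) phosphorylated biotinylated GST-cJun with 10 uM ATP at room temperature. Phospho-Ser73 cJun antibody with Protein-A acceptor beads provided detection.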

Test [7] deals with 3',5'-cyclic-AMP phosphodiesterase 4B (Homo sapiens) (UniProt Q07343). Briefly: qHTS Assay for Inhibitors of PDE-IV (AID 607; active = well fitted activation curve with a large enough effect in the main read-out, with a control signal flat, not every such curve was filed as active; note: % of control where 0% means no effect). The conditions noted are these: HEK293 ACTOne CNG channel cells, membrane potential fluorescence; series mostly up to 22.9 µM. A digest of the protocol: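 HEK293 ACTOne cells with CNG channel (1000/well), endogenous PDE4; membrane potential dye, compounds up to 22.9 uM final. Fluorescence Ex 535/Em 590; RO 20-1724 (100 uM final) as reference.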
A general note: qHTS replaces the single test concentration by a dilution series.

A short description of test [8]: qHTS Assay for Identification of Small Molecule Agonists for Hypoxia Response Element Signaling Pathway (AID 914; active = well fitted activation curve with a large enough effect in the signal ratio, with a control signal flat, not every such curve was filed as active; the % refers to the signal ratio; note: % of control where 0% means no effect). The note with it: ME-180 (cervical carcinoma) HRE-bla reporter, beta-lactamase ratio, CoCl2, 17 h; activation: hits give high values. A digest of the protocol:
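HRE-bla ME-180 cells with beta-lactamase reporter under hypoxia response element, compounds with EC50 CoCl2 for 17 hours at 37 C. CCF4 substrate, 460nm/530nm emission ratio gave %Activity; AC50 from titration series.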

Test [9] is described as follows: Primary qHTS for small molecule stabilizers of the endoplasmic reticulum resident proteome: Secreted ER Calcium Modulated Protein (SERCaMP) assay (AID 1508630; active = well fitted curve in the direction sought with a large enough effect; an effect the other way counts as inactive or inconclusive; note: % is set by controls: 0 for no effect and ±100 for the full control effect). The conditions noted are these: SH-SY5Y GLuc-SERCaMP (Gaussia luciferase released on ER calcium loss) secretion, thapsigargin, luminescence; series mostly up to 38.4 µM. A digest of the protocol:
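The SH-SY5Y reporter protocol was run at 3 concentrations up to 38.3 uM (primary) or 11 concentrations (follow-up): 16 h compound, 100 nM thapsigargin for 4 h, then extracellular luciferase luminescence.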

The target of test [10] is Cytochrome P450 2D6 (Homo sapiens) (UniProt P10635). The test is described as follows: qHTS Assay for Inhibitors and Substrates of Cytochrome P450 2D6 (AID 891; active = well fitted curve in the direction sought with a large enough effect; an effect the other way counts as inactive or inconclusive; note: potency is the fitted concentration of half-maximal effect; nearly all actives have a fitted effect of over 60% in size). The conditions noted are these: recombinant CYP2D6, luciferin-ME EGE luminescence; series mostly up to 57.1 µM. The gist of the method:
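Luminescent read-out of luciferin formed by 5 nM human CYP2D6 demethylating 30 uM Luciferin-ME EGE (Km level) over 60 min at room temperature after NADPH regeneration addition. Data normalized to full inhibition by 1.43 uM quinidine.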

In test [11] the target is Cytochrome P450 3A4 (Homo sapiens) (UniProt P08684). Briefly: qHTS Assay for Activators of Cytochrome P450 3A4 (AID 885; active = well fitted curve in the direction sought with a large enough effect; an effect the other way counts as inactive or inconclusive; note: nearly all actives have a fitted effect of over 65% in size). The note with it: recombinant CYP3A4, Luciferin-PPXE luminescence, 60 min; series mostly up to 57.1 µM. A digest of the protocol: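 Human CYP3A4 dealkylates Luciferin-PPXE to luciferin, which luciferase detection converts to light. Substrate was at its KM (25uM), buffer 200mM KPO4, reaction 60 min at RT.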

The target is the same in test [12]. The test is described as follows: qHTS Assay for Inhibitors and Substrates of Cytochrome P450 3A4 (AID 884; active = well fitted curve in the direction sought with a large enough effect; an effect the other way counts as inactive or inconclusive; note: potency is the fitted concentration of half-maximal effect; nearly all actives have a fitted effect of over 50% in size). The note with it: recombinant CYP3A4, Luciferin-PPXE luminescence; series mostly up to 57.1 µM. The gist of the method:
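Luminescent readout of luciferin produced by CYP3A4 (20 nM) dealkylation of Luciferin-PPXE, 25 uM (its KM). NADPH-driven reaction ran 60 min at RT after 10 min compound preincubation; data scaled to 57 uM ketoconazole as 100% inhibition.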

Unmarked numbers belong to inactive results. Inconclusive results are not listed. Activity calls are given as the source filed them. Unless noted, calls come from the whole dose curve; as a rule, active = well fitted curve in either direction with a large enough effect (not every such curve was filed as active); inconclusive = small, poorly fitted or top-dose-only effect, or another doubt; inactive = flat fitted curve, though single readings scatter. A value given as a limit tells only on which side of the number the result lay.

Lysosomal acid glucosylceramidase (Homo sapiens), sequence (P04062 whole entry, looked up): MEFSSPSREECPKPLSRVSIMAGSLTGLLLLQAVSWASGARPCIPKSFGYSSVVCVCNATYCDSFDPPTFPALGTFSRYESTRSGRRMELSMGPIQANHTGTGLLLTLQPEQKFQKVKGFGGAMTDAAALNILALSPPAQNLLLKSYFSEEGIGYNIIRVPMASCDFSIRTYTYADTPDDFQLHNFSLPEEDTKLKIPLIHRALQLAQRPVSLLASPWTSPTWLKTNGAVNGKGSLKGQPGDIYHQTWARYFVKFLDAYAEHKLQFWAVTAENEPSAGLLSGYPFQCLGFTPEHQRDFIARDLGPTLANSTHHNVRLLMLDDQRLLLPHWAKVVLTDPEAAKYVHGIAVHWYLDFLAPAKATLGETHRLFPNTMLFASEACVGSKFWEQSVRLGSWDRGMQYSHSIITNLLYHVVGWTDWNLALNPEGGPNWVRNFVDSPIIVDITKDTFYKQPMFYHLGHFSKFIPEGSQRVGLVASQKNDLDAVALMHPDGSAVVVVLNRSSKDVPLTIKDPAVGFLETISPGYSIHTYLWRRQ
Cytochrome P450 1A2 (Homo sapiens), sequence (P05177 whole entry, looked up): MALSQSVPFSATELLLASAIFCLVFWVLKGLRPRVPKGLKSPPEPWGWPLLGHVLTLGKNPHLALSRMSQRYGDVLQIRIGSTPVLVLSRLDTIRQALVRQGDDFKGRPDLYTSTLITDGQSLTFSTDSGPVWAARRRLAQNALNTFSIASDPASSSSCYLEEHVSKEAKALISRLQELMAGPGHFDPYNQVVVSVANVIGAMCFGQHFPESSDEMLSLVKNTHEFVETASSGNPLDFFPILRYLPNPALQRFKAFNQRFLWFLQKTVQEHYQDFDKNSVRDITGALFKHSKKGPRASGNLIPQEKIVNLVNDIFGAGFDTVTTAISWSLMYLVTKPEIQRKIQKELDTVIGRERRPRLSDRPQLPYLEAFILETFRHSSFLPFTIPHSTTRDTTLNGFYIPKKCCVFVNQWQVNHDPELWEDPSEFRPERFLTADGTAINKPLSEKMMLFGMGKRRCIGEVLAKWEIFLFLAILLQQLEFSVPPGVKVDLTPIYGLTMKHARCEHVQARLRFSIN
Glucocorticoid receptor (Homo sapiens), sequence (P04150 whole entry, looked up, the tested form may be a part): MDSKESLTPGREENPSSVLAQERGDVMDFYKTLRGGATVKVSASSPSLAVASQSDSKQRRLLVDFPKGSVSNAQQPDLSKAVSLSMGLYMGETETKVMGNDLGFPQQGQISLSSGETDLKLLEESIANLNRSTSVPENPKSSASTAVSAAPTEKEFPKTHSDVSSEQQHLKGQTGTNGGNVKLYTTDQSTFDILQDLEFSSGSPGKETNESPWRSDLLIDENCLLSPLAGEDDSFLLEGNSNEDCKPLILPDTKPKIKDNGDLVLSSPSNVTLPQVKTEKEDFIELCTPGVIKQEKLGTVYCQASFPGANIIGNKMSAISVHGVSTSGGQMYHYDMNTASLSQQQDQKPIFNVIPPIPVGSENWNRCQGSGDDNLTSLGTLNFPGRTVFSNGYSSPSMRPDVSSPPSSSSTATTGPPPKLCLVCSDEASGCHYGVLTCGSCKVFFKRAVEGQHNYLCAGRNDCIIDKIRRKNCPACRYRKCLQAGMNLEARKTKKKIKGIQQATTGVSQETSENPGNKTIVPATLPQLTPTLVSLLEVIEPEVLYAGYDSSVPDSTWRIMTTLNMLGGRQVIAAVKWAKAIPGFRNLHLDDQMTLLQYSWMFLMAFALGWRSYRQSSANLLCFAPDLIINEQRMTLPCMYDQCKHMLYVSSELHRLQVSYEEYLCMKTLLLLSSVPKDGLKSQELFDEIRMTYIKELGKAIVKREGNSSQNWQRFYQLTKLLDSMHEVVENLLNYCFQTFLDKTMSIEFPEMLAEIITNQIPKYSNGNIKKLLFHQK
3',5'-cyclic-AMP phosphodiesterase 4B (Homo sapiens), sequence (Q07343 whole entry, looked up): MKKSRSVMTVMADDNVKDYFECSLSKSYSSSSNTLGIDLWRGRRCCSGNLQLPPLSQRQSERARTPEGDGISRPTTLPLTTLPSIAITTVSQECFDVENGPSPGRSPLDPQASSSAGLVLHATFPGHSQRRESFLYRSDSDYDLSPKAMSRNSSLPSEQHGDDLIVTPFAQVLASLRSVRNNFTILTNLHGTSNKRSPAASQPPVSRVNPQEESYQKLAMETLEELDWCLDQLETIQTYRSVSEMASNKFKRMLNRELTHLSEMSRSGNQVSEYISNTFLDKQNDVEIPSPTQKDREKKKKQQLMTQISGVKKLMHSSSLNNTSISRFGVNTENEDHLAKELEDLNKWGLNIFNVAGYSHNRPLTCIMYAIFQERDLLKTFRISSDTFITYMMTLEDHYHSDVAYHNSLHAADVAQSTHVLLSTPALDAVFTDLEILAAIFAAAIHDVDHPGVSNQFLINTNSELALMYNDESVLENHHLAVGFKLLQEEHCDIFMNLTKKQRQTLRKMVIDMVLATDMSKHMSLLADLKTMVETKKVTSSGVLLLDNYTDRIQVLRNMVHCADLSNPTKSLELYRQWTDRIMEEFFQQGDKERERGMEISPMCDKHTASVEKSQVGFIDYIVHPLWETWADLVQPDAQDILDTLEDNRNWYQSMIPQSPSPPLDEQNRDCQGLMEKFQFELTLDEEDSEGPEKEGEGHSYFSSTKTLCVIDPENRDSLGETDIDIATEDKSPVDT
Cytochrome P450 3A4 (Homo sapiens), sequence (P08684 whole entry, looked up): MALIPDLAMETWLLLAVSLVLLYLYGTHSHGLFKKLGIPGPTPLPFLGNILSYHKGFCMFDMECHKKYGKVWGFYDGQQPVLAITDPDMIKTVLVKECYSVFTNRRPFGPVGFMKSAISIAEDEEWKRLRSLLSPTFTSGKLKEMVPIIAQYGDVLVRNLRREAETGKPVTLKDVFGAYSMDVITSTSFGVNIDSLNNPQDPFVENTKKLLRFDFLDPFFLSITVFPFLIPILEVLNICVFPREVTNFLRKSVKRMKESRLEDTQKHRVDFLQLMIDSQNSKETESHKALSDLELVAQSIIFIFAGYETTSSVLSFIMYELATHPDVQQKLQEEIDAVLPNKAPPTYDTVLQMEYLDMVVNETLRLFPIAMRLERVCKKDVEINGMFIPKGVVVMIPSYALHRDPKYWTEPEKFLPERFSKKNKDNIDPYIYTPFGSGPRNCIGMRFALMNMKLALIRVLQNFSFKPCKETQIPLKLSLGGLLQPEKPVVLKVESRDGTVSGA
Cytochrome P450 2D6 (Homo sapiens), sequence (P10635 whole entry, looked up): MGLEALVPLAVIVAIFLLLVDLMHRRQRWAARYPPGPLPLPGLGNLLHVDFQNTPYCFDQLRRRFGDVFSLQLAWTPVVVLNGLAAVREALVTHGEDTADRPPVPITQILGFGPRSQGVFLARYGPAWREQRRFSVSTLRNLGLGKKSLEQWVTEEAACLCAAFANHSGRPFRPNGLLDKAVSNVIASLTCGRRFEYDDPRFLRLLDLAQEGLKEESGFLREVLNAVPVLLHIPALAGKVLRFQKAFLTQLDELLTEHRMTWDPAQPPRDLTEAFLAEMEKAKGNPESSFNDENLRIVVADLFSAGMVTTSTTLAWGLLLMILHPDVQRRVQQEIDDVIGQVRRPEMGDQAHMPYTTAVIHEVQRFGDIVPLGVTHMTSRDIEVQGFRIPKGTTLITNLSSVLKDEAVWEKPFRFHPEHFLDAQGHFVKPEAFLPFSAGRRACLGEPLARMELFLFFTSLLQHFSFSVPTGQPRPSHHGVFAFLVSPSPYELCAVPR

Turning to `COC(=O)N1CCC2(CCCN(Cc3ccccc3)C2)CC1`, the Potency in [1] was greater than 11.4 µM; in test [5], greater than 46 µM. For the same compound, in test [2], the activity change, negative = inhibition was -5.44%. Moreover, the Potency result in [3], in test [6] and in [7] was “inactive” each time. Also, the activity, negative = inhibition in test [4] is 2.77%. In addition, in test [8], the activation is 3.12%. Moreover, the result in [9] was inactive.

For the compound `O=C(c1csnn1)N1CCC[C@@]2(CCN(c3ccncc3)C2)C1`, the values for the Potency in test [1] and in [5] were greater than 11.4 µM and greater than 46 µM, respectively. Further, the activity change, negative = inhibition in test [2] was 13.9%. Besides, the Potency entry in test [3], in [6] and in test [7] was “inactive” in each case. The activity, negative = inhibition in [4] was 8.6%. Also, in [9], the result was inactive.

Turning to `O=C(c1cnccn1)N1CCC2(CC1)CN(Cc1cc(C(F)(F)F)cc(C(F)(F)F)c1)C2`, the Potency in test [1] is greater than 11.4 µM; in test [5], greater than 46 µM; in [10], 0.398 µM (active). In test [2], the activity change, negative = inhibition was -17.8%. In addition, the Potency result in [3], in test [6] and in test [7] was “inactive” in each case. Also, the activity, negative = inhibition in [4] is -1.36%. Further, in test [9], the outcome was inactive.

Regarding `CC(=O)N1CCC[C@@]2(CCN(c3ccccc3)C2)C1`, the Potency in test [1] is greater than 11.4 µM; in test [5] it was greater than 46 µM. Moreover, the activity change, negative = inhibition in test [2] was -11%. Besides, the Potency entry in [3], in [6], in test [7] and in test [11] was “inactive” throughout. Also, the activity, negative = inhibition in [4] was -6.46%. Also, the result in [9] was inactive.

Consider `c1ccc(C(c2ccccc2)N2CC[C@@]3(CCCNC3)C2)cc1`, for which the Potency in test [1] is greater than 11.4 µM; in [5], greater than 46 µM; in test [12] it was 7.94 µM (active). Besides, in [2], the activity change, negative = inhibition was 0.329%. The Potency result in test [3], in [6], in [7] and in [11] was “inactive” each time. Moreover, the activity, negative = inhibition in test [4] is 8.51%. In addition, the result in test [9] was inactive.

Take `N#Cc1cccc(NC(=O)N2CCCC3(CCN(C(=O)c4csnn4)CC3)C2)c1`: the Potency in test [1] is greater than 11.4 µM. In test [2], the activity change, negative = inhibition was 6.7%. Further, the Potency entry in test [3], in test [6] and in test [7] was “inactive” in each case. In addition, the activity, negative = inhibition in test [4] is -0.264%. Moreover, the activation in [8] was -5.53%. For the same compound, in [9], the result was inactive.

On to `N#Cc1ccc(CN2CCCC3(CCN(S(=O)(=O)c4ccccc4)CC3)C2)cc1`, for which the Potency is greater than 11.4 µM in [1], greater than 46 µM in [5], 3.16 µM (active) in test [12] and 0.631 µM (active) in test [10]. In addition, in test [2], the activity change, negative = inhibition is -11.3%. The Potency entry in [3], in test [6], in test [7] and in test [11] was “inactive” in each case. For the same compound, in [4], the activity, negative = inhibition was -1.86%. For the same compound, the outcome in test [9] was inactive.

As to `N#Cc1cccc(NC(=O)N2CCCC3(CCN(C(=O)c4cccc(F)c4)CC3)C2)c1`, the Potency is greater than 11.4 µM in test [1], 12.6 µM (active) in test [3] and greater than 46 µM in test [5]. The activity change, negative = inhibition in [2] is -6.98%. Further, the activity, negative = inhibition in [4] was -4.33%. Further, the Potency entry in test [6], in test [7] and in test [11] was “inactive” throughout. The outcome in test [9] was inactive.
